This note sets out measurements from PubChem BioAssay (EPA / NIEHS).

Records with an inconclusive call do not appear. Some compounds were tested as several samples or in several runs, with calls that do not always agree. Active and inactive are the calls of the source. Rule for the calls, unless noted: active = hit-call score of the fitted dose curve at least 0.9, where 1 is the maximum; inconclusive = response in the unintended direction; inactive = score below 0.9.

For orientation: AC50 means the concentration giving half of the maximal activity seen.

For assay [1], the target named is Cellular tumor antigen p53 (Homo sapiens) (UniProt P04637). As to the kind of experiment: TOX21_p53_BLA_p2_ratio: Tox21 HCT-116 p53 Agonism Beta-lactamase Assay, Ratio, Phase 2 (AID 2283592). The essentials: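 Cleaved-to-uncleaved substrate ratio (460 vs 530 nm) measured in HCT116 cells with an inducible beta-lactamase reporter linked to p53 activity. Compounds incubated 16 h at 37C before 2 h room-temperature CCF4-AM loading.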
Chain of Cellular tumor antigen p53 (Homo sapiens) (P04637 whole entry, looked up): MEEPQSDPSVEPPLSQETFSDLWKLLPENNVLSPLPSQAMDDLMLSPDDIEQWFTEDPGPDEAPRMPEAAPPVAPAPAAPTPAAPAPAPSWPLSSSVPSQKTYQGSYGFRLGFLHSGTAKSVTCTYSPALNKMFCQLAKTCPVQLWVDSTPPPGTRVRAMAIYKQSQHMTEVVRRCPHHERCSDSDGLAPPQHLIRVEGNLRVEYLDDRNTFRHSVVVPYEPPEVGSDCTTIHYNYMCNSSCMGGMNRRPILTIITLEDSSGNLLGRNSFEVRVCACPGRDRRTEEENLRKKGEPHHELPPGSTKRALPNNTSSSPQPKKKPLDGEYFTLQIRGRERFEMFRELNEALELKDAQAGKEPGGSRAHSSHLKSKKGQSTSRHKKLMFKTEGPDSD

Assay [2] can be described thus: TOX21_p53_BLA_p3_viability: Viability Assessment in the Tox21 HCT-116 p53 Agonism Beta-lactamase Assay, Phase 3 (AID 2283593).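 Note: cells exposed to compound for 16 h before reading.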 In outline:
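HCT116 cells, 4000/well, dosed 5 h after plating by pin transfer (217-fold dilution from DMSO stock) and incubated 16 h at 37C, 5% CO2. Viability read as ATP luminescence with CellTiter-Glo after 30 min at room temperature.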

For assay [3], the target named is Cellular tumor antigen p53 (Homo sapiens) (UniProt P04637). Briefly: TOX21_p53_BLA_p3_ratio: Tox21 HCT-116 p53 Agonism Beta-lactamase Assay, Ratio, Phase 3 (AID 2283596). In outline:
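Cells were seeded at 4000/well, rested 5 h at 37C, then dosed with DMSO compound solutions (217-fold dilution) for 16 h. CCF4-AM substrate was loaded for 2 h at room temperature, and the 460/530 nm emission ratio was fitted for gain of signal versus DMSO.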

A short description of assay [4]: TOX21_p53_BLA_p4_viability: Viability Assessment in the Tox21 HCT-116 p53 Agonism Beta-lactamase Assay, Phase 4 (AID 2283597).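 Note: hits lower the luminescence signal meaning cytotoxicity.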 In outline: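 Viability is taken as cellular ATP: after 16 h compound exposure of HCT116 cells and a 2 h room-temperature CCF4-AM substrate step, CellTiter-Glo reagent is added and luminescence is measured 30 min later.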
Assay [5] is described as follows: TOX21_p53_BLA_p5_viability: Viability Assessment in the Tox21 HCT-116 p53 Agonism Beta-lactamase Assay, Phase 5 (AID 2283600). In outline: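 Viability is taken from cellular ATP content, measured by luciferase luminescence in the same wells after the beta-lactamase ratio read. Cells are seeded at 4000 per well and exposed to DMSO-dissolved compounds, diluted 217-fold, for 16 h.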

For assay [6], the target named is Cellular tumor antigen p53 (Homo sapiens) (UniProt P04637). As to the kind of experiment: TOX21_p53_BLA_p4_ratio: Tox21 HCT-116 p53 Agonism Beta-lactamase Assay, Ratio, Phase 4 (AID 2283601). In outline:
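HCT-116 p53 beta-lactamase reporter cells (4000/well) preincubated 5 h, then compound (217-fold dilution of DMSO stock) for 16 h at 37C. CCF4-AM substrate added 2 h at room temperature; 460/530 nm emission ratio fitted upward versus DMSO.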

For assay [7] the target is unchanged. Briefly: TOX21_p53_BLA_p5_ratio: Tox21 HCT-116 p53 Agonism Beta-lactamase Assay, Ratio, Phase 5 (AID 2283599). The essentials: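 HCT-116 p53-bla cells (4000/well) plated 5 h, dosed with compound (217-fold DMSO dilution) for 16 h at 37 C; CCF4-AM substrate 2 h at room temperature. Activity is the 460/530 nm emission ratio (405 nm excitation), fitted in gain-of-signal direction versus DMSO.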

In assay [8] the target is Thyroid hormone receptor alpha (Rattus norvegicus) + Thyroid hormone receptor beta (Rattus norvegicus) (UniProt P18113+P63059). As to the kind of experiment: TOX21_TR_LUC_GH3_Agonist_Followup: Tox21 GH3 Thyroid Hormone Receptor Agonism Luciferase Follow-Up Assay (AID 2283939). In outline: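 Agonist-mode confirmatory run: 15 concentrations (5 nM to 92 uM final) on GH3 rat pituitary cells, 24 h at 37C/5% CO2, T3 as positive control. Luminescence read with ONE-Glo after 30 min.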
Chain of Thyroid hormone receptor alpha (Rattus norvegicus) + Thyroid hormone receptor beta (Rattus norvegicus) (P63059 whole entry, looked up): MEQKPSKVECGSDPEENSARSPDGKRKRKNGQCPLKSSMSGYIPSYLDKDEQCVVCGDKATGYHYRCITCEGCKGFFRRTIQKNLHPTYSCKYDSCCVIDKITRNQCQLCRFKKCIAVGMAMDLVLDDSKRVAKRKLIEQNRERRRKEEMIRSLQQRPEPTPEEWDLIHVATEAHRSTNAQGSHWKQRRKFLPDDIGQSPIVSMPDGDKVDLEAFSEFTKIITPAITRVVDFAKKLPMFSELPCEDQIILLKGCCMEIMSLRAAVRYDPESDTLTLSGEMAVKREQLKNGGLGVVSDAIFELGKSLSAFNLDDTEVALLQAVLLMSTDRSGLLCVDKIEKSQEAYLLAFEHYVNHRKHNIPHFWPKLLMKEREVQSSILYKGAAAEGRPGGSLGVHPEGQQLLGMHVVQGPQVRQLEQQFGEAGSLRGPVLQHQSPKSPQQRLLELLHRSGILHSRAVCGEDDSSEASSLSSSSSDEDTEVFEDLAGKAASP
Chain of Thyroid hormone receptor alpha (Rattus norvegicus) + Thyroid hormone receptor beta (Rattus norvegicus) (P18113 whole entry, looked up): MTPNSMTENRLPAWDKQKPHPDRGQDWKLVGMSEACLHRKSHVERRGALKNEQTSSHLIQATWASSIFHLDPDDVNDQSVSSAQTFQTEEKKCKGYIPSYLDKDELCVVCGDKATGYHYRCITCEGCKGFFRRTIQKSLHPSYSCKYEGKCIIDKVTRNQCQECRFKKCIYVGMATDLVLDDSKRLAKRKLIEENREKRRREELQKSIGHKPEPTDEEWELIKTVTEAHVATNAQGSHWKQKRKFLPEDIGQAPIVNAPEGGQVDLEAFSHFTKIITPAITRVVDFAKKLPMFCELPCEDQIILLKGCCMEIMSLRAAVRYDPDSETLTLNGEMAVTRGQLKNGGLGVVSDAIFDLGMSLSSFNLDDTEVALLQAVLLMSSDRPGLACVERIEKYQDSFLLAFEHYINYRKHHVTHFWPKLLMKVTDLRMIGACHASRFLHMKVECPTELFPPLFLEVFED

The target in assay [9] is THRA (gene 7067) (UniProt P10827). Briefly: TOX21_TRA_COA_Agonist_Followup_ratio: Tox21 Thyroid Hormone Receptor alpha Agonism through Coactivator Recruitment Follow-Up Assay, Ratio (AID 2283948; active = hit-call score of the fitted dose curve at least 0.9, where 1 is the maximum; inactive = score below 0.9). In outline: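 First, compound was incubated with 2.5 nM GST-TRα LBD in 0.10% BSA. Next, 200 nM fluorescein-SRC-2 and 2 nM Tb-anti-GST antibody were added. Finally, the 520:495 nm ratio was normalized to DMSO and T3 controls.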
Chain of THRA (gene 7067) (P10827 whole entry, looked up, the tested form may be a part): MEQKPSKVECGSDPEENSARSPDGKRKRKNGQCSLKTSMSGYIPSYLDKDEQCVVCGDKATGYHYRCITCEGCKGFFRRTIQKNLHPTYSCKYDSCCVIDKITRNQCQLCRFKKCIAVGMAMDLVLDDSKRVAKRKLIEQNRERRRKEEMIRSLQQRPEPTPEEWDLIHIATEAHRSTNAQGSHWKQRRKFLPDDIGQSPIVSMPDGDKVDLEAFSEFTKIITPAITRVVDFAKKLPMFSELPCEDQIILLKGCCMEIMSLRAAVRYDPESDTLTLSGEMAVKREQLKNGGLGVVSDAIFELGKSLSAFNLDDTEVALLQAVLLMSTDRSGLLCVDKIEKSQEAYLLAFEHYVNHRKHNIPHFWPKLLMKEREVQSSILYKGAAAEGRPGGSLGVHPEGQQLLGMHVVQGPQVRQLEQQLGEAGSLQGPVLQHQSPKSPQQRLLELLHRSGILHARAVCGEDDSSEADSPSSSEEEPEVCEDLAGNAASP

In assay [10] the target is THRB (gene 7068) (UniProt P10828). Briefly: TOX21_TRB_BLA_Agonist_Followup_ratio: Tox21 Thyroid Hormone Receptor beta Agonism Beta-lactamase (BLA) Follow-Up Assay, Ratio (AID 2283954). The essentials: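 Agonist mode: compounds (11-point, triplicate) incubated 18 h with HEK293T cells carrying GAL4-DBD/human TRβ-LBD and UAS-β-lactamase. Blue/green (460/530 nm) FRET ratio read after 2 h CCF4-AM loading; CellTiter-Glo viability run in the same plates.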
Chain of THRB (gene 7068) (P10828 whole entry, looked up, the tested form may be a part): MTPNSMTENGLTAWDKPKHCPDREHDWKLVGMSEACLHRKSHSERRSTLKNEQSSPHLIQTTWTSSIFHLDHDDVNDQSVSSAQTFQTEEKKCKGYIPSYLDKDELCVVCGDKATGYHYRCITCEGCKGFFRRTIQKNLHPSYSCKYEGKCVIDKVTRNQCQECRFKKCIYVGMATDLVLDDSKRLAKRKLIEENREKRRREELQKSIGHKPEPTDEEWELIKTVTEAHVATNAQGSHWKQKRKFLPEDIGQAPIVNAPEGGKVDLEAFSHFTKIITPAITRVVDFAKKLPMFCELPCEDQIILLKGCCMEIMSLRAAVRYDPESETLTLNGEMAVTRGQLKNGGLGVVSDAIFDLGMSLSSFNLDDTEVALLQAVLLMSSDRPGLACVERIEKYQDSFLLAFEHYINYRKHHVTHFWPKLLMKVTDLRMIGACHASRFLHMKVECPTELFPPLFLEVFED

Assay [11] has the same target. Briefly: TOX21_TRB_COA_Agonist_Followup_ratio: Tox21 Thyroid Hormone Receptor beta Agonism through Coactivator Recruitment Follow-Up Assay, Ratio (AID 2283963; active = hit-call score of the fitted dose curve at least 0.9, where 1 is the maximum; inactive = score below 0.9). In outline:
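Signal is the 520/495 nm emission ratio (excitation 340 nm), scaled between DMSO-only wells as 0% and T3 wells as 100%. It reflects fluorescein-labeled SRC-2 peptide recruitment to GST-TRβ ligand-binding domain detected via terbium anti-GST antibody.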

Assay [12] deals with Retinoic acid receptor RXR-alpha (Homo sapiens) (UniProt P19793). Briefly: TOX21_TR_RXR_BLA_Agonist_Followup_ratio: Tox21 Thyroid Hormone Receptor beta Retinoid X Receptor alpha (RXRa) Agonism Beta-lactamase (BLA) Follow-Up Assay, Ratio (AID 2283968). In outline:
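Agonism is scored as an increase in the 460:530 nm beta-lactamase substrate ratio over DMSO in RXRa-UAS-bla HEK293T cells exposed for 16 h to 11 compound concentrations.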

Chain of Retinoic acid receptor RXR-alpha (Homo sapiens) (P19793 whole entry, looked up): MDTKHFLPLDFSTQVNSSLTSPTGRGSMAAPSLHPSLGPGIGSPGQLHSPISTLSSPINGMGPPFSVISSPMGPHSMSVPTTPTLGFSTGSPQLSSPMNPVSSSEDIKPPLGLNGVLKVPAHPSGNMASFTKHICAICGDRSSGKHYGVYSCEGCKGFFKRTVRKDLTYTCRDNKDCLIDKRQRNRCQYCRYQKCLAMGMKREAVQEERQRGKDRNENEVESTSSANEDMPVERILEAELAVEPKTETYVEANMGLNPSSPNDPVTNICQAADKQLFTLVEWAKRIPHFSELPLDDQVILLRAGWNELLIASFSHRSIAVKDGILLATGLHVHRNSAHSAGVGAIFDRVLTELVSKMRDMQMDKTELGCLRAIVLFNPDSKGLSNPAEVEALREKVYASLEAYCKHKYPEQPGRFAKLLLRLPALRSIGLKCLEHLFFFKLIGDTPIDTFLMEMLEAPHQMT

Consider `O=C(O)Cc1ccc(CCNS(=O)(=O)c2ccc(Cl)cc2)cc1`, for which the result in assay [1], in [2], in [3], in assay [4], in assay [5] and in assay [6] was inactive.
With `O=P(O)(O)OP(=O)(O)O`, the result in assay [1], in assay [2], in assay [3], in [4], in [5] and in [6] was inactive.
Regarding `CC(=O)Oc1c(C)cc(OCC(O)CNC(C)C)c(C)c1C` (stereo unspecified), the outcome in assay [1], in assay [2], in [3], in [4] and in assay [6] was inactive.
For the compound `CC(C)(O)CCCC1=CCC(C=O)CC1` (stereo unspecified), the outcome in assay [1], in [2], in assay [3], in [4] and in assay [5] was inactive.
Regarding `CCC1OC(=O)C[C@@H](O)[C@H](C)[C@@H](O[C@@H]2O[C@H](C)C[C@H](N(C)C)[C@H]2O)[C@@H](CC=O)C[C@@H](C)C(=O)/C=C/[C@]2(C)OC2C1C` (stereo partly specified), the result in [1], in [2], in assay [3], in assay [7] and in [6] was inactive. Further, the AC50 was 35 µM (active) in assay [7] and 27.1 µM (active) in [6].
For the compound `CCCC(CC)CCCCCCCN` (stereo unspecified), the result in assay [1], in assay [4], in [5] and in assay [6] was inactive. The values for the AC50 in assay [2] and in assay [3] were 81 µM (active) and 79.2 µM (active), respectively.
In the case of `NCCCC[C@H](N[C@@H](CCc1ccccc1)C(=O)O)C(=O)N1CCC[C@H]1C(=O)O`, the result in [1], in [2], in assay [3], in [4], in assay [5] and in assay [6] was inactive.
Turning to `CO[C@@H]1[C@@H](OC(N)=O)[C@@H](O)[C@H](Oc2ccc3c(O)c(NC(=O)c4ccc(O)c(CC=C(C)C)c4)c(=O)oc3c2C)OC1(C)C`, the outcome in [1], in [2], in [3], in assay [4] and in [5] was inactive.
Take `O=C(O)Cc1ccc(Cl)cc1Cl`: the outcome in [1], in assay [2], in [3], in assay [4] and in [5] was inactive.
As to `CS(=O)(=O)Nc1cc2occ(NC=O)c(=O)c2cc1Oc1ccccc1`, the outcome in [1], in assay [2], in assay [3], in assay [4] and in assay [5] was inactive.
As to `CC(=O)NC(Cc1ccccc1)C(=O)O` (stereo unspecified), the result in assay [1], in assay [2], in assay [3], in [4], in assay [5] and in [6] was inactive.
`CCN(C=O)CC`: the result in assay [1], in assay [2], in assay [3], in [4] and in assay [5] was inactive.
As for `Clc1cc(Cl)cc(Cl)c1`, the outcome in assay [1], in [2], in assay [3], in [4], in [5] and in [6] was inactive.
On to `COc1ccccc1OC(=O)Oc1ccccc1OC`, for which the result in [1], in [2], in assay [3], in [4] and in assay [6] was inactive.
On to `Cc1cccc(C)c1NC(=O)CC12CCCN1CCC2`, for which the outcome in [1], in assay [2], in [3], in assay [7], in [5] and in assay [6] was inactive.
On to `CC(C)CC(C)(N)C#N` (stereo unspecified), for which the outcome in [1], in [2], in assay [3], in assay [7], in assay [5] and in assay [6] was inactive.
As to `CC(=O)CC(=O)c1ccccc1`, the outcome in assay [1], in [2], in assay [3], in [7], in assay [5] and in assay [6] was inactive.
In the case of `CCCCCCCCOCCC#N`, the outcome in assay [1], in assay [2], in assay [3], in assay [7], in assay [5] and in assay [6] was inactive.
In the case of `O=Cc1ccccc1[N+](=O)[O-]`, the AC50 in [1] was 70.6 µM (active); in assay [7], 68 µM (active). Further, the result in [2], in assay [3], in assay [5] and in [6] was inactive.
As to `O=Cc1c(Cl)cccc1Cl`, the outcome in assay [1], in assay [2], in [3], in [7], in [5] and in assay [6] was inactive.
For `CC[N+](CC)(CC)CCOc1ccc(/C=C/c2ccccc2)cc1`, the outcome in [1], in [2], in [3], in assay [7], in assay [5] and in assay [6] was inactive.
As for `C=CC1CO1` (stereo unspecified), the outcome in assay [1], in [2], in [3], in assay [7], in [5] and in [6] was inactive.
Consider `NCC(=O)CCC(=O)O`, for which the outcome in assay [1], in assay [2], in assay [3], in assay [7], in assay [5] and in assay [6] was inactive. Besides, the result in assay [9], in assay [10], in assay [11] and in assay [12] was inactive. Further, the AC50 in [8] was 13.1 µM (active).
Turning to `CCc1cc(S(=O)(=O)O)c2cc(C(C)C)cccc1-2`, the outcome in assay [1], in assay [2], in assay [3], in assay [7], in assay [5] and in assay [6] was inactive.
Consider `CC(C)(C)NCC(O)c1ccc(O)c(CO)n1` (stereo unspecified), for which the result in assay [1], in assay [2], in assay [3], in assay [7], in [5] and in assay [6] was inactive.
For `O=C(O)C(=O)Cc1c[nH]c2ccccc12`, the result in assay [1], in assay [2], in [3], in assay [7], in [5] and in assay [6] was inactive.
In the case of `CCC(CO)(CO)COCC(CC)(CO)CO`, the outcome in assay [1], in assay [2], in [3], in [7], in [5] and in assay [6] was inactive.
